Bioassay records as filed in PubChem BioAssay.
Cardiac RTF inh: cardiac RTF calcium sensitivity inhibitors, primary screen, biochemical, IANBD-TnC fluorescence, EC70 calcium. Troponin I, cardiac muscle (Homo sapiens) + Troponin T, cardiac muscle (Homo sapiens) + …. IANBD-labeled cardiac RTF, Ca2+ fluorescence. inhibition, % at 7.15 µM. 340,000 compounds, 0.12% hits. AID 493244, 2011;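 active = inhibition above the mean inhibition of all tested compounds plus 3 SD, cut at about 17% in these data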;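 note: assay run at fixed EC70 calcium of 1.6 mM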
eLon inh: inhibitors of E. coli Lon protease, primary screen, biochemical, fluorescence polarization; 360,000 compounds, 0.42% hits; inhibition, % at 7.94 µM; P0A9M0; purified E. coli Lon protease; in the data active = inhibition above about 13%, passing the limit was not always enough;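 note: 0% = enzyme with probe and DMSO and 100% = no enzyme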
Target sequence (P0A9M0 whole entry, looked up): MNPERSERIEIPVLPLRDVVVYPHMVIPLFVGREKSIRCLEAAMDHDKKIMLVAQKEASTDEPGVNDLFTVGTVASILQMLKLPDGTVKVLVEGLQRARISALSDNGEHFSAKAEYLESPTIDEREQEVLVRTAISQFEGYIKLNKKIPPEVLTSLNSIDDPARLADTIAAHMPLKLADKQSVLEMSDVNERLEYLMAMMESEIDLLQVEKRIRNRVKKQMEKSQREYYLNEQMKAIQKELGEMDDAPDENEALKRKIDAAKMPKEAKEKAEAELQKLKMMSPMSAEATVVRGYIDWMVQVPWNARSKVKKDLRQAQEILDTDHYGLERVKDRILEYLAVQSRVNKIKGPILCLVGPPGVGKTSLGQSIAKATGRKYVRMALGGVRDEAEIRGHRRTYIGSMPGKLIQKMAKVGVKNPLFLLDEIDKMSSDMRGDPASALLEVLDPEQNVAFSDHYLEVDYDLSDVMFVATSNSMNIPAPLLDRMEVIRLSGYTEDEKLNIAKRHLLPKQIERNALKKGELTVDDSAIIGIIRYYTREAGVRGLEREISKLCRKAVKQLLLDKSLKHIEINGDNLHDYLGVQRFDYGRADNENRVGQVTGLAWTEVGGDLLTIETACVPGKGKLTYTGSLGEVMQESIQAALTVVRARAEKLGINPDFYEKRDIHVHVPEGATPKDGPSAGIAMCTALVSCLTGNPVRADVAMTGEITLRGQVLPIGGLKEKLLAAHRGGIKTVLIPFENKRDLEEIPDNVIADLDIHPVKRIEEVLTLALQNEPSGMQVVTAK
cardiac RTF act: cardiac RTF calcium sensitivity activators, primary screen, biochemical, IANBD-TnC fluorescence, EC20 calcium. IANBD-labeled TnC RTF fluorescence at EC20 calcium; 0% EC20 calcium, 100% full calcium. activation, % at 7.2 µM. 340,000 compounds, 0.24% hits;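 active = activation above the mean over all tested compounds plus 3 SD, cut at about 30% in these data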;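 note: rise in fluorescence read as greater calcium sensitivity of cardiac thin filaments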
Keap1 Nrf2 FP: Keap1-Nrf2 protein-protein interaction inhibitors, primary screen, biochemical, fluorescence polarization, single point; Kelch-like ECH-associated protein 1 (Homo sapiens), Q14145; Keap1 Kelch-Nrf2 peptide fluorescence polarization, 1536-well; inhibition, % at 9.4 µM; 340,000 compounds, 0.15% hits; in the data active = inhibition above about 12%;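 note: human Keap1 Kelch domain with fluorescein labeled Nrf2 9mer peptide probe; 0% = neutral control wells and 100% = peptide positive control; higher means more block of Keap1 binding to Nrf2 peptide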
LANA-H2B inh: blockers of LANA interaction with H2A/H2B – biochemical, FP readout, HTS, primary screen; cell-free LANA-H2A/H2B peptide, fluorescence polarization; AID 2629, 2010; inhibition, % (test concentration not listed); 320,000 compounds, 0.6% hits; Protein LANA1 (Human herpesvirus 8 type P (isolate GK18)), Q9QR71; in the data active = inhibition mostly above about 10%, no sharp cut-off; inactive = mostly below about 6.7%
LANA DNA inh: inhibitors of KSHV C-LANA binding to DNA, primary screen, biochemical, fluorescence polarization, FAM-LBS DNA, MBP-C-LANA, single point | Kaposi's sarcoma herpesvirus LANA C-terminal domain (residues 932-1162) DNA binding | inhibition, % at 9 µM | 340,000 compounds, 0.078% hits;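 active = highest replicate inhibition at or above 60% at 9 µM, even if other replicates fall short; inactive = all replicates below 60% inhibition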;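 note: 0% = neutral control wells and 100% = 4 µM acridine orange control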
Numbers without * were called inactive; i = inactive; x = no result given; ! = not confirmed by another sample. Compounds with a hit are over-represented: about 1.3% of the library has one in this group of screens.

SMILES	Cardiac RTF inh	eLon inh	cardiac RTF act	Keap1 Nrf2 FP	LANA-H2B inh	LANA DNA inh
Cn1c(=NC(=O)C2=NNC(=O)CC2)sc2ccccc21	-4	-1	3	-4	15*	0
CC(C)c1ccc(N(CC(=O)NC2CCCCC2)C(=O)CNC(=O)c2ccco2)cc1	7	2	-1	1	39*	0
O=S(=O)(C=C(c1ccccc1)c1ccccc1)c1ccccc1	2	-1	-4	2	15*	1
CCOC(=O)c1cc(OC)c2cccc(CN3CCCC(C)(C(=O)NCCOC)C3)c2c1 (stereo unspecified)	x	-2	x	x	x	x
CN1C(=O)C(O)(CC(=O)/C=C/c2ccco2)c2cc(Br)ccc21 (stereo unspecified)	1	-8	3	-4	1	-1
COc1ccc(-n2c(=O)/c(=C\c3cccs3)s/c2=C(/C#N)C(=O)NCCN2CCOCC2)cc1	-7	-88	2	-7	3	3
O=C(CCNC(=O)c1ccc(Br)cc1)NCc1cccnc1	4	-7	2	-1	22*	0
Cc1ccc(C(=O)N/C(=C\c2ccc(Cl)cc2)C(=O)NCC2CCCO2)cc1 (stereo unspecified)	-9	-6	4	-1	5	-1
COCCCN1C(=O)c2ccc(C(=O)Nc3ccccc3OC)cc2C1=O	0	8	-4	-3	2	1
c1cc2c3c(cccc3c1)C(N1CCCCCC1)=N2	-3	5	-2	-6	-1	1
CCN(CC)c1ccc(/C=C2\SC(N)=NC2=O)cc1	-45	-275	33*	-15	-7	-5
COc1ccc(OC)c(-c2oc3ccccc3c(=O)c2O)c1	-3	-8	2	1	3.4*	0
O=C1CCC/C(=N/NC(=O)c2sc3ccccc3c2Cl)C1	-108	-71	36*	-16	-4	16
O=C(O)CCCC(=O)OCc1c(-c2ccccc2)ncc2ccccc12	-13	-2	2	-3	-4	-2
Cc1csc(CCc2nc(C)cs2)n1	-14	-2	-2	0	8.4*	0
O=S(=O)(O)c1cc(O)c2cc(Nc3ccccc3)ccc2c1	16	17	-13	0	x	93*
COc1ccc2oc(=O)c(C(=O)NCCc3ccc(OC)c(OC)c3)cc2c1	-4	-9	-4	-1	12*	5
S=C(NCCN1CCOCC1)NC1CCCC1	-2	3	0	-6	1	-1
COc1cccc(N(CC(=O)NCC2CCCO2)C(=O)CCC(=O)Nc2nccs2)c1 (stereo unspecified)	2	-5	-5	1	29*	1
Nc1c(C(=O)O)nnn1Cc1ccccc1	-5	0	2	-3	6	-1
COC(=O)CCC(=O)Nc1sc(Cc2ccccc2)c(C)c1C(N)=O	9	4	2	-4	22*	0
CCOC(=O)C1=CN(Cc2cccc(-c3ccc(Cl)nc3)c2)S(=O)(=O)N(C)C1C (stereo unspecified)	1	3	-4	-3	x	0
Cc1cc(C)cc(-c2nnc(SCC(=O)c3c(N)n(C4CC4)c(=O)[nH]c3=O)o2)c1	1	-5	-4	-5	x	0
CC(C(=O)OCC(=O)NC1CCCCC1)N1C(=O)c2ccccc2C1=O (stereo unspecified)	2	-21	2	-1	0	-1
Cc1ccc(C(=O)COC(=O)C2CCC2)cc1	-5	-11	63*	1	3	-1
CCOc1ccc(/C=N/OCC(=O)Nc2cc(C)on2)cc1	-15	-1	0	-5	21*	1
COc1ccc(NC(=O)CN(C)C(=O)c2ccccc2SCC(=O)N2CCCC2)cc1	-2	-4	-1	-4	19*	1
O=C(O)C1CCCN(C(=O)c2cccc3ccccc23)C1 (stereo unspecified)	-3	1	-1	-10	-4	-1
CN(CC(=O)Nc1cccc(F)c1)C(=O)CSc1nc2ccccc2s1	-40	-4	-5	-4	3	-1
